Records with an inconclusive call do not appear. Entries that show only a call come without a potency. Calls of active or inactive are those of the source. Unless noted, calls come from the whole dose curve; as a rule, active = well fitted curve in the direction sought with a large enough effect; inconclusive = small, poorly fitted or top-dose-only effect, or another doubt; inactive = no such curve, though single readings can be large; an effect the other way counts as inactive or inconclusive.
What was measured:
[1] = target: Cytochrome P450 1A2 (Homo sapiens) (UniProt P05177); experiment: p450-cyp1a2 (AID 410; calls by dose curve; note: potency is the fitted concentration of half-maximal effect)
Cytochrome P450 1A2 (Homo sapiens), sequence (P05177 whole entry, looked up): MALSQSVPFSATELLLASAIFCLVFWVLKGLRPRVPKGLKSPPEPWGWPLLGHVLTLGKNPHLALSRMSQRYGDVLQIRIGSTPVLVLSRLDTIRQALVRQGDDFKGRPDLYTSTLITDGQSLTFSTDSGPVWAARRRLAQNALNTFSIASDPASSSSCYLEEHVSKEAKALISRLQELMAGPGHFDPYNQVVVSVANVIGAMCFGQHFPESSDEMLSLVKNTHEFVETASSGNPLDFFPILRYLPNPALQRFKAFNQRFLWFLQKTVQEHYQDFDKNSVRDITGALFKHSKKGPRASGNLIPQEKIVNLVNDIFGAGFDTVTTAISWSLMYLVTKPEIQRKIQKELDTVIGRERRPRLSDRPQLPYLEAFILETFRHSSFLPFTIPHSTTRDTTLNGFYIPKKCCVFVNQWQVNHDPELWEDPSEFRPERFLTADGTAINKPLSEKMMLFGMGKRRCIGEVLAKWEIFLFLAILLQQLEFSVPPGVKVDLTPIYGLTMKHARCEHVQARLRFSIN
In short: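 Read-out is luminescence from luciferin produced by CYP1A2 demethylation of Luciferin-ME (100uM, at Km). Detection reagent stopped the 60 min NADPH-dependent reaction; signals were normalized to 57 uM furafylline.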

[2] = target: Cytochrome P450 3A4 (Homo sapiens) (UniProt P08684); experiment: qHTS Assay for Activators of Cytochrome P450 3A4 (AID 885); note: nearly all actives have a fitted effect of over 65% in size
Cytochrome P450 3A4 (Homo sapiens), sequence (P08684 whole entry, looked up): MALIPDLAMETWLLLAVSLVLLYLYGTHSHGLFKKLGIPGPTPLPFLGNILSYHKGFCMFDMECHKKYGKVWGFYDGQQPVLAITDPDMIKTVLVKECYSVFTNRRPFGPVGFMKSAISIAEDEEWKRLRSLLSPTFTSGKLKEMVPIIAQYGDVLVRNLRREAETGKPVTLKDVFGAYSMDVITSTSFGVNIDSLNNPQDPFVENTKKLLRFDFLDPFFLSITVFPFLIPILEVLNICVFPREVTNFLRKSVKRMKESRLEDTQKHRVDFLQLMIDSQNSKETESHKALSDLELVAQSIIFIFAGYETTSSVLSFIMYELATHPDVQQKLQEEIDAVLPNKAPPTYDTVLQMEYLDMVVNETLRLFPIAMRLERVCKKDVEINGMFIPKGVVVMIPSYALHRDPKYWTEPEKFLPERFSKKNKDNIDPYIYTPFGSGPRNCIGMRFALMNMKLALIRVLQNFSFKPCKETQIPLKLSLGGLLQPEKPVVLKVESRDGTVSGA
In short: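 CYP3A4 activity: Luciferin-PPXE O-dealkylation, 25uM substrate, 200mM KPO4, RT throughout. Read-out is luciferase luminescence; higher values reflect activation.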

[3] = target: 3',5'-cyclic-AMP phosphodiesterase 4B (Homo sapiens) (UniProt Q07343); experiment: qHTS Assay for Inhibitors of PDE-IV (AID 607; active = well fitted activation curve with a large enough effect in the main read-out, with a control signal flat, not every such curve was filed as active)
3',5'-cyclic-AMP phosphodiesterase 4B (Homo sapiens), sequence (Q07343 whole entry, looked up): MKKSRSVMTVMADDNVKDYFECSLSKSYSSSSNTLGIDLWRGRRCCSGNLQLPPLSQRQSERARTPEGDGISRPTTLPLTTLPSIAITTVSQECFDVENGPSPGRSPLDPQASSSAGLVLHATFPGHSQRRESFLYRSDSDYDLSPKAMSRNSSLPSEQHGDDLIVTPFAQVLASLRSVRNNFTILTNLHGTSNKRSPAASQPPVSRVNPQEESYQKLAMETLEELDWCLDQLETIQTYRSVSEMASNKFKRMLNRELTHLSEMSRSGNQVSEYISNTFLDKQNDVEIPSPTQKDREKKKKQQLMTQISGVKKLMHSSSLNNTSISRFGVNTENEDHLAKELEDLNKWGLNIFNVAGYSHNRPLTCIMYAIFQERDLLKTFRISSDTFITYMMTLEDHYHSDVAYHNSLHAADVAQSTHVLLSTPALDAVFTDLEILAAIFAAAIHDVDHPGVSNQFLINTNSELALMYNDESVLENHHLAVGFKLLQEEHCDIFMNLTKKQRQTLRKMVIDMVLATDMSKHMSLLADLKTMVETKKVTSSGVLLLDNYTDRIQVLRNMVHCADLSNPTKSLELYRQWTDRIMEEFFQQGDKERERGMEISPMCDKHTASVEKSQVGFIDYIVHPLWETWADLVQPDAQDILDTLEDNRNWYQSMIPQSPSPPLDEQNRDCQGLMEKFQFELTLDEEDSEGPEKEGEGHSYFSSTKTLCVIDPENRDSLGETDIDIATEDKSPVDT
In short: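 ACTOne HEK293 cells carry a modified cAMP-gated CNG channel and express endogenous PDE4; plated 1000 cells/well, compounds up to 22.9 uM final. Membrane-potential dye fluorescence (ex 535/em 590) was read; parental cells received 10 uM forskolin + 100 uM RO 20-1724.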

[4] = target: Cytochrome P450 3A4 (Homo sapiens) (UniProt P08684); experiment: qHTS Assay for Inhibitors and Substrates of Cytochrome P450 3A4 (AID 884); note: potency is the fitted concentration of half-maximal effect; nearly all actives have a fitted effect of over 50% in size
In short: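 Luminescent readout of luciferin produced by CYP3A4 (20 nM) dealkylation of Luciferin-PPXE, 25 uM (its KM). NADPH-driven reaction ran 60 min at RT after 10 min compound preincubation; data scaled to 57 uM ketoconazole as 100% inhibition.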

[5] = target: Cytochrome P450 2C19 (Homo sapiens) (UniProt P33261); experiment: qHTS Assay for Inhibitors and Substrates of Cytochrome P450 2C19 (AID 899); note: potency is the fitted concentration of half-maximal effect; nearly all actives have a fitted effect of over 60% in size
Cytochrome P450 2C19 (Homo sapiens), sequence (P33261 whole entry, looked up): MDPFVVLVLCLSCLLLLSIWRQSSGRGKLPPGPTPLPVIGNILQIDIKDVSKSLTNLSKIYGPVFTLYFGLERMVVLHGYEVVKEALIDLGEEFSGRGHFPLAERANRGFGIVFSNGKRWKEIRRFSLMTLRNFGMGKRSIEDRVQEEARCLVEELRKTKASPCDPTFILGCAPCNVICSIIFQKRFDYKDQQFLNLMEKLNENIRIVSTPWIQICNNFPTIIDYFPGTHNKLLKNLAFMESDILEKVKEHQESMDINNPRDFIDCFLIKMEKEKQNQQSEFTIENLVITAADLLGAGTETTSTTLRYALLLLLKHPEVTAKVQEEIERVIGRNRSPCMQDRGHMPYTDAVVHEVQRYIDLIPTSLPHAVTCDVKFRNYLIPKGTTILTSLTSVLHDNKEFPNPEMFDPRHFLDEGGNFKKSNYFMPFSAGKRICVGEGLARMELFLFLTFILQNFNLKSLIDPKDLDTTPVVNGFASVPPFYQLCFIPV
In short: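 Signal comes from luciferase acting on luciferin released by CYP2C19-mediated hydroxylation of Luciferin-H EGE, 10uM (KM). Assay mix: 5nM enzyme, 50mM KPO4; 60 min at 37C with NADPH regeneration. Data normalized against 57uM ketoconazole.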

Q: How did the Potency [1] turn out when `CC(C)c1cccc2c([Si](C)(C)C)c3c(nc12)-c1cccc(=O)n1C3` was run?
A: The Potency was 15.8 µM (active).

Q: And the Potency [2]?
A: The Potency was “inactive”.

Q: With `COC(=O)[C@@]1(Cc2ccccc2)[C@H]2c3cc(C(=O)N4CCCC4)n(CC4CC4)c3C[C@H]2CN1C(=O)c1ccccc1` as the compound, how does the Potency [1] read?
A: Its Potency is “inactive”.

Q: What about the Potency [3] of the same compound?
A: The Potency was “inactive”.

Q: And the Potency [4]?
A: The Potency was 3.16 µM (active).

Q: What about the Potency [2] of the same compound?
A: The Potency was “inactive”.

Q: And the Potency [5]?
A: Its Potency is 3.16 µM (active).
